61 compounds from PubChem BioAssay AID1851 (National Center for Advancing Translational Sciences (NCATS), 2009) can be followed below.

The whole screen tested about 16,000 compounds, of which about 5,700 (36%) were called active. Roughly 24% stayed inconclusive and do not appear here. The list shows a part of the results. Values without a mark were called inactive. The call rests on the fitted dose curve; in most records, active means well fitted curve in the direction sought with a large enough effect; inconclusive means small, poorly fitted or top-dose-only effect, or effect the other way; inactive means no such curve, though single readings can be large or run the other way.
On the % scale 0 is the no-effect control and ±100 the full control effect.

Sequence of Cytochrome P450 1A2 (Homo sapiens) (P05177 whole entry, looked up): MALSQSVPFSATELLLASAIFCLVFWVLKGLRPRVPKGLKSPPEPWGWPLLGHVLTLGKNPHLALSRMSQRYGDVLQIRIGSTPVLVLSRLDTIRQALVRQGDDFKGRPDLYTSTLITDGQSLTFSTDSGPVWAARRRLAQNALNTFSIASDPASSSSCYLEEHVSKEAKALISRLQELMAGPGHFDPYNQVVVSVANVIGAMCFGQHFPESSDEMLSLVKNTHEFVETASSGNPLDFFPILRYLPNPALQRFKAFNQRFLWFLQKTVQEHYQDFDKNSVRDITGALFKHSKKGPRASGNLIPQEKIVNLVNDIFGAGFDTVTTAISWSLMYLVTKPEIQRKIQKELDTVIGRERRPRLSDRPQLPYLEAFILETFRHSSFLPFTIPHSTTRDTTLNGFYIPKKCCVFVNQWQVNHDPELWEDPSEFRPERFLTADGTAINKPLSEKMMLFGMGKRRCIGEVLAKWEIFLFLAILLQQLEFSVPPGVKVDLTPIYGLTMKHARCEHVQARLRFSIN

The assay has as its target Cytochrome P450 1A2 (Homo sapiens) (UniProt P05177). The assay can be described thus: Cytochrome panel assay with activity outcomes. To be noted: recombinant CYP, pro-luciferin dealkylation, luminescence, p450-cyp1a2; series mostly up to 57.1 µM.
For `CC(C)NC(=O)N1CC[C@@]2(CCCN(S(=O)(=O)c3ccccc3)C2)C1`, the AC50 (usually the midpoint of the concentration-response curve, whichever way the signal moves) was “inactive”.
On the same count and under the same terms, next, `CC(C)CC1NC(=S)N(C2CCCCC2)C1=O` (stereo unspecified): “inactive”; `O=C(c1cnccn1)N1CCC2(CCCN(c3ccccn3)C2)CC1`: “inactive”.
On the same count and under the same terms, next, `CCCN1CCN(CCCNC(=O)Cn2nc(-c3ccc(C)cc3)ccc2=O)CC1`: “inactive”; `O=C(O)CCC(=O)N1CCc2cc(S(=O)(=O)N3CCCCC3)ccc21`: “inactive”.
On the same count and under the same terms, next, `Cc1ccc(CS(=O)(=O)CCC(=O)NCCCOC(C)C)cc1`: “inactive”; `COc1cccc(C2C(C(=O)c3cc4ccccc4o3)=C(O)C(=O)N2c2cc(C)on2)c1OC` (stereo unspecified): “inactive”.
Regarding `OCCNc1ncnc2nc[nH]c12`, the activity, negative = inhibition was -5.82% [at 11.4 µM].
For `Cc1nn(C(=O)c2ccco2)c(C)c1Sc1ccccc1`, the AC50 was 15.8 µM (active).
Still for that read-out and setting: to `CCOc1ccc(N(C(C)C(=O)NC(C)CC)S(C)(=O)=O)cc1` (stereo unspecified) belongs “inactive”; to `O=C(CN1C(=O)c2ccccc2S1(=O)=O)Nc1ccccc1`, “inactive”.
For `CCOC(=O)C1=NO[C@@]2(C=C(Br)C3(OCCCO3)[C@H]3O[C@H]32)C1`, the activity, negative = inhibition was 1.82% [at 11.4 µM].
With `O=c1[nH]c(=O)c2nc3ccccc3nc2[nH]1`, the AC50 was 12.6 µM (active).
The same measure, in the same setting: next, `CCOc1ccc(C(=O)Nc2ccccc2N2CCCC2)cc1`: 2.82 µM (active); `CC1CCCC(C)N1C(=O)c1cc(-c2ccc(Cl)c(Cl)c2)on1` (stereo unspecified): 5.01 µM (active); `Cc1cc2c(cc1S(N)(=O)=O)S(=O)(=O)CCC2`: “inactive”.
Still for that read-out and setting: to `Cc1ccc(O)c(C(=O)c2cc(C#N)c(=O)n(-c3c(C)n(C)n(-c4ccccc4)c3=O)c2)c1` belongs “inactive”; to `CCN=C(Nc1ccc(Cl)cc1)c1cccnc1`, “inactive”; to `Cc1ccccc1-c1nc(NC2CC2)c2ccccc2n1`, 0.501 µM (active).
Take `FC(F)(F)c1ccc(N2CCOCC2)c(Nc2nc3ccccc3n3cnnc23)c1`: the AC50 was 6.31 µM (active).
Still for that read-out and setting: to `CC(C)NC(=O)N1CC[C@@]2(CCCN(C(=O)c3cccc(F)c3)C2)C1` belongs “inactive”.
With `O=C(O)c1ccccc1-c1ccccc1C(=O)Nc1ccc2c(c1)Cc1ccccc1-2`, the activity, negative = inhibition is -7.14% [at 2.29 µM].
Turning to `COC(=O)C/C=C\[C@@H](C)[C@@H](/C=N\OC[C@@H](O)[C@H]1O[C@H]2OC(C)(C)O[C@H]2[C@@H]1O)OC`, the activity, negative = inhibition is -15.6% [at 11.4 µM].
On to `COC(=O)c1ccccc1NC(=O)c1ccc(F)cc1`, for which the AC50 was 0.2 µM (active).
In the case of `CNc1oc(C)nc1S(=O)(=O)c1ccc(C)cc1`, the AC50 result is “inactive”.
The same measure, in the same setting: to `CN(C)c1ccc(-c2cncnc2NCc2cccs2)cc1` belongs 0.398 µM (active); to `Nc1c(-c2cccs2)cnn1-c1nc(-c2ccc(Cl)cc2Cl)cs1`, 1.26 µM (active).
Regarding `COc1ccc([N+](=O)[O-])cc1NCc1ccccc1C`, the AC50 is 2.82 µM (active).
Still for that read-out and setting: to `Cc1cc(C)c(Cn2cnc(-c3ccc([N+](=O)[O-])cc3)c2)c(C)c1` belongs 15.8 µM (active); to `COc1cc(/C=N/O)cc(Br)c1OCc1cccc(Cl)c1`, 0.631 µM (active).
Regarding `O=c1[nH]c2ccccc2c2ccccc12`, the AC50 was 0.251 µM (active).
The same measure, in the same setting: next, `Cc1nc2ccc(S(=O)(=O)NC(CC(C)C)C(=O)O)cc2s1` (stereo unspecified): “inactive”; `COc1ccc(Cc2n[nH]c(=O)c3ccccc23)cc1OC`: “inactive”; `CN(Cc1ccco1)c1ccnc(-c2cccc(C#N)c2)n1`: 0.398 µM (active).
Take `COc1cccc(Cn2c(=O)c(CCc3ccccc3)nc3cnc(N(C)C)nc32)c1`: the AC50 is 15.8 µM (active).
In the case of `O=C(c1ccccc1)c1ccc2nc(-c3ccc(NC(=O)c4ccccc4Br)cc3)[nH]c2c1`, the concentration at half-maximal activity (AC50) was 8.91 µM (active).
As for `Sc1ccc2ccccc2c1CNCc1ccccc1`, the concentration at half-maximal activity (AC50) is 1.26 µM (active).
For the compound `CC(=O)c1cn(CC(=O)Nc2c(C)cccc2C)c2ccccc12`, the AC50 entry was “inactive”.
On the same count and under the same terms, to `Cc1cccc(C)c1OC[C@@H](N)C(C)C` belongs 12.6 µM (active); to `C[C@@](N)(C(=O)O)c1ccc(C(=O)O)cc1`, “inactive”.
For `C[C@]1(C2CCCC2)Cc2cc(OCC(=O)O)c(Cl)c(Cl)c2C1=O`, the AC50 result was “inactive”.
For `CN(Cc1cnc2nc(N)nc(N)c2n1)c1ccc(C(=O)N[C@@H](CCC(=O)O)C(=O)O)cc1`, the AC50 result was “inactive”.
Consider `CC[N+](CC)(CC)CC[C@](O)(c1ccccc1)C1CCCCC1`, for which the activity, negative = inhibition is -11.1% [at 25.6 µM].
Same read-out and setting: next, `O=C(O)c1ccc(C(=O)O)c(C(=O)O)c1.[NH-][C@@H]1CCCC[C@@H]1[NH-].[Pt]`: -19% [at 11.4 µM].
Regarding `C/C(CCN1CCc2nc(-c3ccccc3)c(-c3ccccc3)cc2C1)=N\O[C@@H](C)CN1CCCCc2nc(C)c(C)cc21`, the activity, negative = inhibition was -10.7% [at 11.4 µM].
On to `CN(C)c1ccc(O)c2c1C[C@H]1C[C@H]3[C@@H](N(C)C)C(=O)C(C(N)=O)=C(O)[C@]3(O)C(=O)C1=C2O`, for which the AC50 result is “inactive”.
Still for that read-out and setting: next, `O=C(c1cc(C(F)(F)F)cc(C(F)(F)F)c1)N1CCC2(CC1)CN(c1ccccc1)C2`: “inactive”.
Still for that read-out and setting: next, `Cc1ccc(NC(=O)C2CC(=O)n3c(nc4ccccc43)N2)cc1` (stereo unspecified): “inactive”; `COc1ccc2oc(=O)c(NC(=O)C3CCCCC3)cc2c1`: 2.51 µM (active); `Cc1cccc(NC(=O)CSc2nnnn2C)n1`: 14.1 µM (active).
With `Cc1ccc(C(=O)O[C@@H](C(=O)O)[C@@H](OC(=O)c2ccc(C)cc2)C(=O)O)cc1` (tested in a mixture with another compound), the AC50 result is “inactive”.
Turning to `CCOC(=O)CCN1C(=O)[C@H]2[C@H]3[C@H](O)[C@H](O)C/C(=N/OC/C=C(\C)CCC=C(C)C)[C@@H]3CC[C@@H]2C1=O`, the activity, negative = inhibition was -2.33% [at 11.4 µM].
On to `COC(=O)[C@H]1C[C@@H]1[C@H](NC(=O)OCc1ccccc1)c1ccccc1`, for which the AC50 is 0.126 µM (active).
The same measure, in the same setting: to `c1ccc(-c2noc(CSc3nnnn3C3CCCCC3)n2)cc1` belongs 2.24 µM (active); to `CC(=O)Nc1ccc(S(=O)(=O)NC(CC(=O)NCCC2=CCCCC2)C(C)C)cc1` (stereo unspecified), “inactive”.
`COc1ncc2ncc(=O)n(Cc3ccc(F)cc3)c2n1`: the AC50 is 12.6 µM (active).
Same read-out and setting: next, `O=C(N/C(=C\c1cccs1)C(=O)N1CCCCCC1)c1ccccc1`: “inactive”; `Cc1cccc(CN(C)CCc2ccccn2)c1`: “inactive”.
`CC(C)CO/N=C1/[C@H]2O[C@@H]2[C@@H](O)[C@H]2[C@H]1CCn1c(=O)n(-c3ccccc3)c(=O)n12`: the activity, negative = inhibition was -6.37% [at 11.4 µM].
With `COc1ccc(OC)c2[nH]c(=O)c(CCNS(=O)(=O)c3ccc(Cl)cc3)cc12`, the concentration at half-maximal activity (AC50) is 12.6 µM (active).
Same read-out and setting: to `c1ncc(-c2ccoc2)c(NC2CC2)n1` belongs 15.8 µM (active).
